# Results from PubChem BioAssay AID485314 (National Center for Advancing Translational Sciences (NCATS), 2010).
# Out of some 340,000 compounds screened, about 4,500 (1.3%) were called active. Not shown: some 5% with an inconclusive outcome. Only a selection was taken, and actives are over-represented in it overall. Values without a mark were called inactive. Calls come from the whole dose curve; as a rule, active = well fitted inhibition curve with a large enough effect; inconclusive = small, poorly fitted or top-dose-only effect, or another doubt; inactive = no such curve, though single readings can be large or run the other way.
# Biological target: DNA polymerase beta (Homo sapiens) (UniProt P06746)
# Assay: qHTS Assay for Inhibitors of DNA Polymerase Beta
# Conditions: Pol beta primer extension/strand displacement, fluorescence kinetic; series mostly up to 114 µM; activity change, negative = inhibition: at the top concentration
# Summary of the method: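 Values derive from four-parameter Hill fits of normalized kinetic data: reads at 0 and 10 min following addition of 50 nM substrate to 10 nM Pol beta preincubated 15 min with compound.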
# % is set by controls: 0 for no effect and ±100 for the full control effect; potency is the fitted concentration of half-maximal effect.
SMILES,"activity change, negative = inhibition",Potency
C#CC(C)(CC)NC(=O)Cn1nnc(-c2ccc(OCc3c(F)cccc3Cl)cc2)n1 (configuration not stated),-7.54%,
Cc1cccc(NC(=O)C2CCN(C(=O)NC3CCCCC3)CC2)c1,7.66%,
COc1ccc(C(=O)/C=C/c2ccc(-c3ccccc3)cc2)cc1CSCC(=O)O,14.7%,
CN(Cc1ccccc1)c1ncnc2onc(-c3ccc(F)cc3)c12,-27%,
Cc1csc(SCC(=O)Nc2sccc2C#N)n1,,20 µM (active)
COc1ccccc1CN1CCC(CNC(=O)c2cnn(-c3cccc(Cl)c3)c2C2CCN(C(=O)OC(C)(C)C)CC2)CC1,-17.3%,
Cc1coc2c(O)cc3c(c12)OC1(N2CCCCC2)C(=O)NCCCC31 (configuration not stated),,50.1 µM (active)
Cn1c(=O)oc2cc(S(=O)(=O)CCC(=O)NCCc3ccc(Cl)cc3)ccc21,0.302%,
O=C(Cc1ccc(S(=O)(=O)N2CCOCC2)s1)NCCC(c1ccccc1)c1ccccc1,,22.4 µM (active)
CCc1cccc(-n2nnc(-c3nsc(NC(=O)c4ccc(C)cc4)n3)c2C)c1,-13.5%,
C/C(=N\NC(=O)c1ccccc1F)c1ccccn1,11.4%,
C=CCOC(=O)C1=C[C@@H](c2ccccc2)C[C@@H](OCc2ccc(CO)cc2)O1,-3.45%,
Cc1ccc(OCC(=O)Nc2ccc(-c3nnc(-c4ccco4)o3)cc2)cc1,,14.1 µM (active)
CCOc1ccc(Nc2nc3c(S(=O)(=O)c4cccc(Cl)c4)nnn3c3ccsc23)cc1,74.9%,
CC1=C(c2ccc(C)cc2)S(=O)(=O)NC1=NCCCN1CCN(c2cc(C)ccc2C)CC1,0.366%,
CN(C)CCCn1c(-c2ccc(Cl)cc2)csc1=Nc1ccccc1,-17.6%,
Cc1cccc2c1-c1sc(C(=O)Nc3ccc(F)cc3F)cc1CO2,-1.64%,
O=[N+]([O-])c1cc(-c2nc(-c3ccccc3)no2)ccc1NCc1ccco1,1.56%,
CCc1ccc(NC(=O)C2CCCN2S(=O)(=O)c2ccc3nc(-c4ccccc4)[nH]c3c2)cc1 (configuration not stated),,12.6 µM (active)
Cc1ccsc1/C=N/Nc1ccc(Cl)nn1,6.83%,
CC(C)Nc1nnc(SCC(=O)c2c[nH]c3ccccc23)s1,1.26%,
CC(C)c1ccc(Nc2nnc(SCC(=O)c3nnc(-c4ccccc4)o3)s2)cc1,,39.8 µM (active)
CCOC(=O)c1c(NC(=O)c2ccc(S(=O)(=O)N(CC)CC)cc2)sc2c1CCCCC2,-0.222%,
CCOC(=O)CCc1c(C)c2ccc(OCc3nn[nH]n3)c(C)c2oc1=O,13.4%,
c1ccc(-c2cc(-c3nnc4sc(-c5ccccn5)nn34)[nH]n2)cc1,,39.8 µM (active)
Cc1ccc(NC(=O)CSc2nc3c([nH]c4ccccc43)c(=O)n2-c2ccccc2)cc1Cl,3.88%,

SMILES,"activity change, negative = inhibition",Potency
COc1ccc(C)cc1Nc1nc2ccccc2c2nnc(C)n12,-0.842%,
O=C(CCS(=O)(=O)c1ccc(Br)cc1)NCCc1ccc(Cl)cc1,,39.8 µM (active)
CC(C)(C)OC(=O)NNc1c2ccccc2nc2ccccc12,23.7%,
COc1ccc(-c2noc(-c3ccc(N4CCN(c5ccccc5)CC4)c([N+](=O)[O-])c3)n2)cc1OC,,89.1 µM (active)
COc1ccc(-n2ccnc(NCCc3ccc(Cl)cc3)c2=O)cc1OC,-12%,
CCN(CC)CCOC(=O)c1ccc(NC(=O)CNC(=O)c2ccccc2)cc1,8.66%,
COc1ccc2[nH]c(C(=O)Nc3ccccc3Cl)cc2c1,21.2%,
COc1cc(CNC(=O)c2cc3n(n2)CCCN(Cc2cccc(F)c2)C3=O)cc(OC)c1OC,-11.6%,
Cc1ccc(OCC(=O)Nc2ccc(Cl)c(-c3nc4ccccc4[nH]3)c2)cc1C,7.96%,
CCc1ccccc1NS(=O)(=O)c1ccc2nc(-c3ccccc3)[nH]c2c1,-33%,
O=C(CN1CCSc2ccccc21)N1CCN(c2ccccc2)CC1,2.05%,
CCCOc1ccc(-c2cccc(NS(=O)(=O)c3ccccc3)c2)nn1,0.493%,
O=C(N/N=C/c1ccco1)c1csc2c1CCCC2,6.62%,
COc1cccc(OCc2cc(/C=N/NC(=O)c3nc(Cl)c(Cl)c(N)c3Cl)ccc2OC)c1,6.43%,
Cc1c(CCC(=O)O)c(=O)oc2c(C)c(OCc3ccccc3Cl)ccc12,,12.6 µM (active)
O=C(COC(=O)c1cnc(Cl)c(Cl)c1)NCc1ccco1,,25.1 µM (active)
CNc1nnc(-c2ccco2)s1,-0.0763%,
Cc1ccc(CN2CCc3nc(N4CCN(C)CC4)ncc3C2)cc1,32%,
Cc1cc(C(=O)OCC(=O)NCc2ccco2)c(C)n1-c1ccccc1,,22.4 µM (active)
Oc1c(C(c2ccccc2Cl)N2CCOCC2)sc2nc(-c3ccco3)nn12 (configuration not stated),-23.3%,
Cc1c(Cl)cnc(NC(=O)COC(=O)c2ccc(S(=O)(=O)NCc3ccco3)cc2)c1Cl,,31.6 µM (active)
COC(=O)c1ccc2c(c1)N(CC(=O)Nc1ccc(C)c(C)c1)C(=O)c1ccccc1S2,-5.63%,
CCc1nnc(NS(=O)(=O)c2ccc(NC(=S)NC(=O)c3cccs3)cc2)s1,-13.3%,
CCCc1cc(=O)n2[nH]c(NCc3ccc(CC)cc3)nc2n1,3.13%,
Cc1c(C)c2ccc(OCC(=O)N3CCC(C(=O)O)CC3)c(C)c2oc1=O,6.9%,
Cc1cc(C)c2oc(C(=O)Nc3ccc(S(=O)(=O)N(C)c4ccccc4)cc3)cc(=O)c2c1,26.5%,

SMILES,"activity change, negative = inhibition",Potency
COc1ccc2oc(C(=O)NCC(Cc3ccccc3)N(C)C)c(C)c2c1 (configuration not stated),22.1%,
Oc1c(Cl)cc(Cl)c(Cl)c1Cc1c(O)c(Cl)cc(Cl)c1Cl,,28.2 µM (active)
O=C(CSc1nc(=O)[nH]c2c1CCCC2)Nc1cc(C(F)(F)F)ccc1Cl,14%,
COc1ccc(N2CCN(S(=O)(=O)c3ccc(-c4coc(C)n4)cc3)CC2)cc1,,31.6 µM (active)
CCOc1ccc(-n2c(SCC(=O)NCc3ccccc3)nc3n[nH]c(C)c3c2=N)cc1,,25.1 µM (active)
COc1cccc(-n2cc(C(=O)NCc3cccc(Cl)c3)c3ccccc3c2=O)c1,12.9%,
C/C=C(/C)C(=O)Nc1cccc(C2=NOC3(C2)C[C@@H](C(N)=O)N(C(=O)C2(C)CC2)C3)c1 (some centres not stated),14.5%,
Cc1cccc(NC(=O)NC2(C)CCS(=O)(=O)C2)c1 (configuration not stated),22.6%,
Cc1ccsc1-c1cc(C(=O)O)c2c(ccc3ccccc32)n1,13.8%,
COc1ccc(S(=O)(=O)c2cn(C)c3cc(N4CCCCC4)c(F)cc3c2=O)cc1,-1.37%,
CCc1nc(Nc2ccc(NC(C)=O)cc2)c2oc3ccccc3c2n1,13.3%,
Cc1ccc(C(=O)Oc2coc(CSc3nnc(NC(=O)c4cccs4)s3)cc2=O)cc1C,,20 µM (active)
CCOc1ccc(OCC)c(NC(=O)CCS(=O)(=O)c2ccc(C)cc2)c1,8.41%,
CCOc1ccc2[nH]c(C(=O)N/N=C/c3cccc(OC)c3OC)cc2c1,-0.753%,
CC(C)Oc1ccc(/C=C(\NC(=O)/C=C/c2ccco2)C(=O)NCCc2nc3ccccc3[nH]2)cc1,-0.381%,
CSc1nn(Cc2cccc(C)c2)c(N)c1S(=O)(=O)c1ccccc1,-2.02%,
O=C(OCc1cc(=O)n2nc(C3CC3)sc2n1)c1ccccc1Cl,15.1%,
Cc1ccc(CCNC(=O)c2ccc(CNS(=O)(=O)c3ccc(C)cc3)cc2)cc1,30%,
COc1ccc(/C=C2\SC(=S)N(CCC(=O)Nc3cccc(C(=O)O)c3)C2=O)cc1OC,,70.8 µM (active)
Cc1nn(-c2ccc(F)cc2)c(-n2cccc2)c1C(=O)N1CCN(c2ccccc2)CC1,-8.92%,
COc1cc(OC)cc(-c2nnc(SCC(=O)Nc3ccc(C(=O)O)cc3)s2)c1,0.87%,
COc1ccc2c(c1)Cc1sc(NC(=O)c3ccccc3Br)nc1-2,8.32%,
CCOc1ccc2nc(N3CCCC(C(=O)Nc4cc(C)ccc4C)C3)sc2c1 (configuration not stated),1.66%,
Cc1cc([N+](=O)[O-])ccc1NC(=O)c1ccc(NC(=O)C(C)C)cc1,18.3%,
Cc1cc(C)cc(N(CC(=O)NCCSCc2ccco2)S(C)(=O)=O)c1,0.739%,
COc1cc(OC)cc(C(=O)OCC(=O)Nc2ccc(F)cc2F)c1,-0.999%,

SMILES,"activity change, negative = inhibition",Potency
O=c1oc(-c2ccco2)nc2sc3c(c12)CCCCC3,3.53%,
CCc1ccc(CN(Cc2ccco2)C(=O)COc2ccc(Cl)c(C)c2)cc1,0.226%,
O=C(NNC(=O)c1cc2c(s1)CCCC2)c1ccccc1,-1.77%,
CCOc1cc(C2C(C(=O)OC)=C(C)NC3=C2C(=O)c2ccccc23)ccc1O (configuration not stated),-20.1%,
O=C(COC(=O)C12CC3CC(CC(C3)C1)C2)NCc1ccco1,,14.1 µM (active)
Nc1[nH]c(=S)nc2nc(-c3ccccc3)c(-c3ccccc3)nc12,,22.4 µM (active)
CCOC(=O)c1ccc(-c2ccc(/C=C(\C#N)C(=O)Nc3ccc(C)cc3)o2)cc1,9.25%,
CCCS(=O)(=O)Nc1cccc(-c2cn3ccsc3n2)c1,-12.8%,
COc1cc(C(=O)NCCS(=O)(=O)N2CCN(c3ccccc3)CC2)cc(OC)c1OC,-21%,
O=C(CNS(=O)(=O)c1cccs1)N1CCN(c2ccccc2Cl)CC1,12%,
O=C(Nc1ccc2nc(SCC(=O)N3CCCc4ccccc43)sc2c1)c1ccc(F)cc1,13.6%,
O=C(NCc1ccc2c(c1)CCN2C(=O)c1ccccc1)Nc1cc(F)ccc1F,-19%,
COc1cc([C@H](Cc2ccccc2)NC(C)=O)oc(=O)c1,,17.8 µM (active)
O=C(Cc1ccc(Cl)cc1)NC1CCS(=O)(=O)C1 (configuration not stated),-17.6%,
COc1ccccc1CNc1ccc(-c2nc(-c3ccccc3C)no2)cc1[N+](=O)[O-],4.87%,
COc1ccc(/C=C/c2nc(C#N)c(NCc3ccc(F)cc3)o2)cc1OC,-25.4%,
COc1cccc(NC(=O)CN2C(=O)c3ccccc3Sc3ncccc32)c1,4.05%,
O=C(/C=C/c1ccco1)Nc1ccc(Oc2ccccc2)cc1,13.9%,
CCOc1ccc(-n2c(C)nc3c(cnn3-c3ccc(C)cc3)c2=O)cc1,3.24%,
Cc1ccc(Nc2c(-c3ccc(N(C)C)cc3)nc3nc[nH]n23)cc1,5.92%,
Cc1ccc(-c2cnc(C3CC3)o2)cc1S(=O)(=O)Nc1cccc(C)c1C,-2.43%,
CCOC(=O)c1c(NC(=O)/C=C/c2ccco2)sc(C)c1C,26.6%,
Cc1ccc(Cc2nc3ccccc3nc2SCC(=O)Nc2cccc(C(F)(F)F)c2)cc1,-1.48%,
O=c1[nH]c2ccccc2n2c(-c3ccccc3)nnc12,,39.8 µM (active)
